A selection: hits, their analogues and other compounds. The true share with any hit is near 1.8%.
Six1-Eya2 blk = qHTS Assay for Inhibitors of the Six1/Eya2 Interaction. AlphaScreen GST-Six1/His-Eya2 binding, biochemical; hits give low values. 0.56% of 360,000 active. activity change, % (test concentration not listed). Homeobox protein SIX1 (Homo sapiens) + Protein phosphatase EYA2 (Homo sapiens), …
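AlphaScreen luminescence read after one hour at 37 °C in darkness. Pin-transferred compounds met GST-Six1 and His-Eya2 protein (5X stock 250 nM/500 nM) plus glutathione donor and Ni-chelate acceptor beads (5X, 50 ug/mL).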
PI5P4K alpha inh = qHTS for Inhibitors of phosphatidylinositol 5-phosphate 4-kinase (PI5P4K). PI5P4Kalpha enzyme, ADP-Glo luminescence, 60 min; hits give low values. max response, %. 1.2% of 330,000 active; active = max response of -50% or lower; inconclusive = between -30% and -50%; inactive = -30% or higher; also: value at the top dose of about 77 µM
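Compounds were pin-transferred onto PI5P4Kalpha and substrate in HEPES pH 7.4 buffer with EGTA, CHAPS and 5% DMSO. ATP (5 microM final) started the reaction, which ran 60 minutes at room temperature before ADP-Glo detection.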
CtBP-E1A inh = qHTS Assay for Inhibitors of the CtBP/E1A Interaction; CtBP / adenovirus E1A interaction (AlphaScreen); AlphaScreen GST-E1A/His-CtBP binding, 1536-well; hits give low values; activity change, % (concentration not given with the values); 0.49% of 340,000 active; AID 651724, 2012
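AlphaScreen with 125 nM GST-E1A and 125 nM His-CtBP (5X stocks) in Tris pH 8.0, 300 mM NaCl, BSA, Tween 20, TCEP. Compounds preincubated 2 h at 37 deg C, then glutathione donor/nickel acceptor beads added for 1 h at 37 deg C in dark.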
PI4K2A inh = qHTS for small molecular inhibitors of PI4K2A; Phosphatidylinositol 4-kinase type 2-alpha (Homo sapiens), Q9BTU6; purified PI4K2A, ADP-Glo luminescence, 1 h; hits give low values; activity change, negative = inhibition, % at 76.9 µM; 0.13% of 420,000 active; in the data active = activity change below about -50%; inconclusive = mostly about -30% to -49%;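 also: -100% = wells without enzyme as full effect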
Target sequence (Q9BTU6 whole entry, looked up): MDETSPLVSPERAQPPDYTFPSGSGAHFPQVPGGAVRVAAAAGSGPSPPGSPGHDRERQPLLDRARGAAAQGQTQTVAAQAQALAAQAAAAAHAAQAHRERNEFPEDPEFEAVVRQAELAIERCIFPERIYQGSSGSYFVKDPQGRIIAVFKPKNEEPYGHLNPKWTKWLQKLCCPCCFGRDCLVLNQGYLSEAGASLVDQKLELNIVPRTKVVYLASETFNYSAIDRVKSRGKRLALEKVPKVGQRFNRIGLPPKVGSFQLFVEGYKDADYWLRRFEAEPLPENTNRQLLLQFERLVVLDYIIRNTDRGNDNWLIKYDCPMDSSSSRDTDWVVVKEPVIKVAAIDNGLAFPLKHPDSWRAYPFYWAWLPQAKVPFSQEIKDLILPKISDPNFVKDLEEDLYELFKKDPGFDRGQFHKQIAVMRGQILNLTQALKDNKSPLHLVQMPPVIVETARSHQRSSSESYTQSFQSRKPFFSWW
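Compounds are screened against recombinant PI4K2A using PI as substrate and ATP, the latter dispensed at 300 microM. Reactions run one hour at ambient temperature before ADP-Glo detection; full inhibition defined by wells lacking enzyme.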
pAkt inh = HTS Assay for Inhibitors of Akt Phophorylation: Primary Screen; Neuro2A IGF-stimulated pAkt S473 HTRF, 20 min; hits give low values; activity change, % for hits at 50 µM; 0.32% of 360,000 active; AID 651550, 2012; in the data active = activity change below about -80%; inconclusive = mostly about -51% to -80%
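Single-point screen (50 µM final compound) in Neuro2A cells stimulated 20 min with 6 nM IGF at 37 deg C. After lysis, Ser473-phosphorylated Akt read by HTRF (ex 330 nm, em 615/665 nm) as the 665/615 ratio.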
Active calls of the source: *; i = inactive; ? = inconclusive; . = not tested or not shown. Rule as the data show it, unless noted: active = activity change below about -65%; inconclusive = mostly about -30% to -63%; inactive = weaker than that. Unless noted, % is scaled to controls: 0 for no effect and ±100 for the full control effect.

SMILES | Six1-Eya2 blk | PI5P4K alpha inh | CtBP-E1A inh | PI4K2A inh | pAkt inh
NS(=O)(=O)c1ccc(CNC(=S)NCc2ccc(Cl)cc2)cc1 | 6 | -17 | 2 | 3 | i
O=C(O)CN1C(=O)/C(=C\c2cc(Br)ccc2OCc2ccc(Cl)cc2)SC1=S | -13 | ? | . | -2 | i
CCOC(=O)c1nnn(-c2nc(N(C)C)nc(N(C)C)n2)c1C | -3 | -4 | -1 | 0 | i
Nn1c(SC/C=C/c2ccccc2)nnc1-c1ccccn1 | -75* | . | -78* | -7 | i
CCC(=O)OCCNc1cc(Sc2nc3ccccc3s2)c2nonc2c1[N+](=O)[O-] | -5 | . | 0 | -7 | i
CCOC(=O)[C@@H]1[C@H]2COc3ccccc3[C@@H]2N2C(=O)N(c3cccc(C)c3)C(=O)[C@@]12C | 2 | -3 | 2 | 3 | i
CN(C)c1ccc(N=Nc2ccc3ncccc3c2)cc1 | ? | 4 | -29 | -4 | i
O=C(CSc1cccc2cccnc12)N/N=C/c1ccc(F)cc1 | -67* | -5 | ? | -17 | i
NC(=S)N/N=C/c1ccc(-c2cc(Cl)cc(Cl)c2)o1 | -9 | ? | -7 | -1 | i
CCc1nc2c(OCc3ccc(C(=O)N(C)C)cc3)cccn2c1N(C=O)Cc1ccccc1 | 2 | -4 | 1 | -1 | i
c1ccc(-c2nn3c(C4CCCCC4)nnc3s2)cc1 | -3 | ? | 1 | 4 | -114%*
Nc1ccc2c(c1)Cc1cc(Cl)c(Cl)cc1-2 | -11 | 22 | 0 | -1 | i
CCN(CC)S(=O)(=O)c1ccc(N/N=C/c2ccc(O)cc2O)nc1 | -94* | -19 | -95* | 3 | i
COc1ccc(-c2nnc(SCC(=O)NNC(=O)Cc3ccccc3)n2C)cc1OC | -14 | -12 | 1 | 1 | i
O=C(O)c1ccc2c(c1)C(=O)N(CCc1ccccc1)C2=O | 4 | -65* | -2 | 7 | i
CN1CCN(C(CNC(=O)C(=O)Nc2ccc3c(c2)OCCO3)c2ccc(F)cc2)CC1 (configuration not stated) | 5 | 4 | -4 | 0 | i
COc1ccc(-c2noc(-c3ccccc3C(=O)NCc3ccco3)n2)cc1OC | -8 | -7 | -12 | 0 | i
N/C(=N\OC(=O)Cc1ccccc1)c1ccccn1 | 0 | -22 | -3 | 9 | i
NC(c1csc(Nc2cnccn2)n1)C1CCCCC1 (configuration not stated) | -26 | 3 | -70* | 3 | i
CCOc1ccc(C(=O)N(CN2CCCC2=O)c2ccc(C)cc2)cc1 | 3 | . | -1 | 6 | i
O=C(CCC(=O)OCCCC(F)(F)C(F)(F)F)NC1CCCCC1 | 7 | . | 7 | 2 | i
Cc1ccc(C(=O)O/N=C(\N)c2ccccn2)cc1C | 17 | -1 | -12 | ? | i
Cc1cc([N+](=O)[O-])ccc1NC(=O)c1cncc(Br)c1 | -1 | 5 | 12 | 0 | i
COCCOC(=O)C1=C(C)NC2=C(C(=O)CC(C)(C)C2)C1c1cccnc1 (configuration not stated) | 12 | 10 | 7 | 3 | -108%*
COc1ccccc1NC(=O)Cn1cnc2sc(C(=O)Nc3ccc(OC)c(OC)c3)c(C)c2c1=O | -4 | -3 | 4 | 4 | i
SMILES | Six1-Eya2 blk | PI5P4K alpha inh | CtBP-E1A inh | PI4K2A inh | pAkt inh
CC1C(=O)NN=C1C(=O)N/N=C\c1ccc(O)cc1O (configuration not stated) | -92* | -60* | -11 | -15 | i
C=CCN(c1ccccc1)S(=O)(=O)c1cccc(C(=O)NNC(=O)c2ccccc2O)c1 | -12 | -56* | -1 | 5 | i
CCSc1nnc(NC(=O)CSc2sc3c(O)cc(=O)[nH]c3c2C#N)s1 | ? | -102* | -15 | -6 | i
CCOC(=O)C(C)Sc1nc(-c2ccccn2)ncc1OC (configuration not stated) | -91* | 4 | . | -11 | i
Cc1ccc(C(=O)N/N=C/c2cc(Br)ccc2O)cn1 | -89* | -4 | -91* | -3 | i
CCc1ccc(C(=O)OCC(=O)Nc2c(C)n(C)n(-c3ccccc3)c2=O)cc1 | 11 | -6 | -7 | -1 | i
S=C(NN=Cc1ccccn1)N(Cc1ccccn1)Cc1ccccn1 | -91* | -12 | -94* | -24 | i
Cn1c(CNC(=O)c2ccco2)nnc1SCC(=O)c1ccccc1 | -4 | -5 | 8 | 6 | i
Cn1c(=O)c2c([nH]c(=S)n2CCCc2ccccc2)n(C)c1=O | 0 | -94* | -17 | -9 | i
CCCC1C2C(=O)N(c3ccccc3OC)C(=O)C2ON1c1ccccc1 (configuration not stated) | -4 | 9 | 0 | 3 | -110%*
CC1(C)CC2(CCO1)OC(=O)CC2C(=O)Nc1cccc2ccccc12 (configuration not stated) | 6 | . | 5 | 3 | -88%*
COc1ccc(CCn2c(=N)c(C(=O)NCc3ccco3)cc3c(=O)n4ccccc4nc32)cc1OC | -74* | -2 | . | -16 | i
Cc1ccc(-n2c(COc3ccccc3)n[nH]c2=S)cc1 | 9 | -19 | 2 | -3 | i
CCC(=O)Nc1c(C#N)c2nc3ccccc3nc2n1-c1ccc(C)cc1 | 1 | 1 | -8 | -8 | i
CCn1c(SCC(=O)c2c[nH]c3ccccc23)nnc1-c1cccs1 | -7 | -12 | 3 | 11 | i
O=C(O)c1ccc(Oc2nc3ccccc3s2)cc1 | 6 | 0 | 5 | -61* | i
CCCCn1c(SCC(=O)Nc2ccc(NC(C)=O)cc2)nc2ccccc2c1=O | -1 | 2 | -17 | -2 | i
O=S(=O)(Nc1cccc2ncccc12)c1cccs1 | -92* | 6 | -90* | -5 | i
COc1cccc(-c2cnc3c(NC=O)cc(-c4cc(OC)c(OC)c(OC)c4)cn23)c1 | -2 | -1 | -9 | -3 | i
COc1cc(/C=N/NC(=O)c2cc(-c3cccn3C)n[nH]2)cc(OC)c1OC | -67* | . | -75* | 2 | i
Cc1cc(N2C(=O)C(O)=C(C(=O)c3cc4ccccc4o3)C2c2cccc(Br)c2)no1 (configuration not stated) | -14 | -53* | . | -2 | i
O=C(O)c1ccccc1N/N=C\c1ccnc2ccccc12 | -8 | -68* | -2 | 1 | i
CN(C)/C=C/c1c([N+](=O)[O-])c2ccc(O)cc2n1-c1ccccc1 | -11 | -59* | -9 | -4 | i
COc1ccc(N2CCN(CC(=O)Nc3nc4c(s3)CC(C)CC4)CC2)cc1 (configuration not stated) | ? | -5 | ? | 9 | -120%*
